Consider twelve molecules from PubChem BioAssay AID2283105 (EPA ToxCast).

SMILES strings stand for the structures. Activity calls are given as the source filed them. Rule for the calls: active = hit-call score of the fitted dose curve at least 0.9, where 1 is the maximum; inactive = score below 0.9.

Chain of human CYP2E1, CYP2E1 (gene 1571) (P05181 whole entry, looked up): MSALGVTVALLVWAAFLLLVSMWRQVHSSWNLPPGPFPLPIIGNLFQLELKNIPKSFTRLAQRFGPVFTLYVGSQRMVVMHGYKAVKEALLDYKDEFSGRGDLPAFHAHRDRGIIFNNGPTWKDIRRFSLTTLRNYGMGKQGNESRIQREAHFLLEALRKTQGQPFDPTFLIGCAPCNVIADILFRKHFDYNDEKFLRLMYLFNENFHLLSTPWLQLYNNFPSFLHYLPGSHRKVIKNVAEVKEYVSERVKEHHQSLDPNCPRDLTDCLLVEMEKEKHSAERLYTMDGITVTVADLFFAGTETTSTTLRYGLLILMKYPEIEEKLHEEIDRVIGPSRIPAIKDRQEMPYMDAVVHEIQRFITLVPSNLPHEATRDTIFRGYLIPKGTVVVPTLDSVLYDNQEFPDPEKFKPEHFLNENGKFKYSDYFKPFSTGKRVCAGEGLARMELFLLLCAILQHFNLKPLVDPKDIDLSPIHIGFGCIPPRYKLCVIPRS

The assay has as its target human CYP2E1, CYP2E1 (gene 1571) (UniProt P05181). Description: NVS_ADME_hCYP2E1: NovaScreen (NVS) CYP450-related Enzyme Activity (ADME) Assay for human CYP2E1. The protocol:
NVS_ADME_hCYP2E1 is a biochemical, single-readout assay that uses extracted gene-proteins in a cell-free assay. Measurements were taken 0.5 hour after chemical dosing in a 96-well plate.NVS_ADME_hCYP2E1 is one of one assay component(s) measured or calculated from the NVS_ADME_hCYP2E1 assay. It is designed to make measurements of enzyme activity, a form of enzyme reporter, as detected with fluorescence intensity signals by Fluorescence technology.Data from the assay component NVS_ADME_hCYP2E1 was analyzed into 1 assay endpoint. This assay endpoint, NVS_ADME_hCYP2E1, was analyzed in the positive analysis fitting direction relative to Acetonitrile as the negative control and baseline of activity. Using a type of enzyme reporter, loss-of-signal activity can be used to understand changes in the enzymatic activity as they relate to the gene CYP2E1. Furthermore, this assay endpoint can be referred to as a primary readout, because this assay has produced multiple assay endpoints where this one serves a enzymatic activity function. To generalize the intended target to other relatable targets, this assay endpoint is annotated to the cyp intended target family, where the subfamily is xenobiotic metabolism.
Binding assays used specific radioligands (tritiated, iodinated) with non-radioactive competitive displacement ligands in agonist or antagonist protocols (as indicated) and various reference compounds and inhibitors to titrate specific binding to receptors and transporters. Most enzyme assays (CYPs, kinases, phosphatases, proteases, HDACs) used recombinant protein and specific substrates (fluorescence mostly, some colorimetric and radioactive) and inhibitors, followed by a biochemical separation of substrate and product. All assays for the biochemical HTS were initially run in duplicate at a single concentration (10 uM for CYP450 assays and 25 uM for all others). Assay-chemical combinations meeting a pre-defined threshold (e.g., 30% inhibition and other criteria defined below) were then run in singleton concentration-response format with maximum concentration of 20 uM for CYPs and 50 uM for all others. Each assay was run with positive and negative controls, and concurrent controls on every plate. The follow-up (secondary) screen tested active chemical-pairs in concentration series, as well as a few additional assays not tested in the primary screen, some selected negative inactives, and several cases re-run in the concentration series for confirmatory purposes.
The term AC50 denotes the concentration giving half of the maximal activity seen. Consider `CCCN(CCOc1c(Cl)cc(Cl)cc1Cl)C(=O)n1ccnc1`, for which the half-maximal activity concentration (AC50) is 486 nM (active).
For the molecule `COP(=S)(OC)SCn1nnc2ccccc2c1=O`, the outcome was inactive.
Take `CC(C)NC(=O)N1CC(=O)N(c2cc(Cl)cc(Cl)c2)C1=O`: the molecule was called inactive.
For `COP(=S)(OC)Oc1ccc([N+](=O)[O-])c(C)c1`, the AC50 is 319 nM (active).
Same read-out and setting: for `CCC(=NOC/C=C/Cl)C1=C(O)CC(C2CCOCC2)CC1=O` (configuration not stated) the value was 3500 nM (active).
As for `FC(F)C(F)(F)OCC(Cn1cncn1)c1ccc(Cl)cc1Cl` (configuration not stated), the molecule was called inactive.
The same measure, in the same setting: next, `N#Cc1c[nH]cc1-c1cccc2c1OC(F)(F)O2`: “inactive”; `COP(=S)(OC)Oc1ccc([N+](=O)[O-])cc1`: “inactive”.
On to `CC(C)(C)C(O)C(Oc1ccc(Cl)cc1)n1cncn1` (configuration not stated), for which the AC50 is 604 nM (active).
Regarding `N#CSCSC#N`, the molecule was called inactive.
Consider `CC[C@H](C)[C@H]1O[C@]2(C=C[C@@H]1C)C[C@@H]1C[C@@H](C/C=C(\C)[C@@H](O[C@H]3C[C@H](OC)[C@@H](O[C@H]4C[C@H](OC)[C@@H](NC)[C@H](C)O4)[C@H](C)O3)[C@@H](C)/C=C/C=C3\CO[C@@H]4[C@H](O)C(C)=C[C@@H](C(=O)O1)[C@]34O)O2`, for which the AC50 was 551 nM (active).
As to `COc1nn(CSP(=S)(OC)OC)c(=O)s1`, the outcome was inactive.
